# Test system: Fibrinogen (Alexa647-labelled)
# Test: fibrinogen binders on compound microarrays, profiling panel, artefact control for SMM control-protein annotation, biochemical, small-molecule microarray, 635/667 nm fluorescence (AID 1131);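 also: z-score merges 667 nm fluorescence with per-spot signal-to-noise over triplicate slides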
# Details: fibrinogen-A647 binding fluorescence, higher = more signal
row,Compound,composite z-score
1,COc1ccc(CCN2C(=O)[C@@]3(c4ccc([N+](=O)[O-])cc4)CC(=O)N(CC45CC6CC(CC(C6)C4)C5)[C@@H]3c3ccc(CO)cc32)cc1,0.138
2,C=CCN1C(=O)[C@@]2(Cc3ccccc3)N=C(c3ccc(OCCCO)cc3)O[C@H]2c2ccccc21,0.578
3,CN1CCC(CCCO)=CC1C1CC1 (stereo unspecified),-0.146
4,CC(C)N1CC=CC23O[C@@H]4/C=C\CCCOC(=O)C4[C@H]2C(=O)N(CCCCCO)[C@@H]3C1=O (stereo partly specified),-3.13
5,COCCOC(=O)N1C(=O)[C@@]2(c3cc(C#CCC(C(=O)OC)C(=O)OC)ccc31)[C@H](C(=O)N1CCN(c3ncccn3)CC1)[C@H]1C(=O)O[C@H](c3ccccc3)[C@H](c3ccccc3)N1[C@@H]2c1ccc(O)cc1,0.65
6,CCC(=O)[C@]12O[C@@]3([C@@H]4C(=O)OCC[C@@H]41)N(Cc1ccccc1)C(C)=C(C(=O)OC)[C@@H](c1ccccc1)N3C2=O,-1.35
7,COC(=O)[C@@]1(Cc2ccc(OC)cc2)[C@H]2c3cc(C(=O)N(C)C)n(Cc4ccc(C)c(F)c4F)c3C[C@H]2CN1C(=O)c1ccccc1,0.746
8,COc1cc(CO)cc(I)c1O[C@H]1C=C(C(=O)NCCO)C[C@@H](NCCc2c[nH]c3ccccc23)[C@@H]1O,0.824
9,Cc1ccc(N2C(=O)c3ccccc3[C@](C)(C(=O)O)[C@@H]2c2ccc(CO)cc2)nc1,-0.912
10,COC(=O)[C@@]1(Cc2ccccc2)[C@H]2c3cc(C(=O)N4CCCC4)n(CCN4CNCC4=O)c3C[C@H]2CN1C(=O)c1ccccc1,0.728
11,CO[C@@H]1COC(=O)[C@H](C)NC(=O)CC=C[C@@H](C)[C@H](OC)COC(=O)[C@H](C)NC(=O)CC=C[C@H]1C,0.38
12,C=C(COC)/C(=C/C[C@@H](OC(C)=O)c1cccc(OCCO)c1)c1cc(C(=O)OC)ccc1OC,-1.09
13,CCOC(=O)C[C@H]1[C@H](OC(=O)c2ccccc2-c2ccccc2)[C@@H](NC(=O)c2ccc(-c3ccccc3)cc2)c2cc(OCCCO)ccc2N1C(=O)Cc1ccc(OC)cc1,0.411
14,[N-]=[N+]=NCc1ccccc1C[C@]1(C(=O)N2CCCCC2)N=C(c2ccc(OCCCO)cc2)O[C@H]1c1ccccc1CN=[N+]=[N-],0.947
15,CO[C@H]1COC(=O)[C@@H](OCc2ccccc2)C=C[C@H](C)[C@@H](OC)COC(=O)[C@H](OCc2ccccc2)C=C[C@@H]1C,-0.305
16,COCCOC(=O)N1C(=O)[C@@]2(c3cc(C#CCNC(N)=O)ccc31)[C@H](c1ccc(OCCO)cc1)N1[C@H](c3ccccc3)[C@H](c3ccccc3)OC(=O)[C@H]1[C@@H]2C(=O)Nc1nc2ccccc2s1,0.398
17,CCOC(=O)C1=CC[C@@H](c2ccc(-c3ccc(OCc4ccccc4)cc3)c(OC)c2)N(S(=O)(=O)c2ccc(C)cc2)[C@H]1c1ccccc1,0.978
18,Cc1ccc(S[C@]2(C(=O)O)CC(=O)N(Cc3ccccc3)[C@@H]2c2ccc(CO)cc2)cc1,0.0619

row,Compound,composite z-score
1,Cc1ccc(S[C@]2(C(=O)NC(C)C)CC(=O)N(Cc3cc(C(F)(F)F)cc(C(F)(F)F)c3)[C@@H]2c2ccc(CO)cc2I)cc1,-0.306
2,CO[C@@H]1COC(=O)[C@H](COCc2ccccc2)NC(=O)CC=C[C@@H](C)[C@H](OC)COC(=O)[C@H](COCc2ccccc2)NC(=O)CC=C[C@H]1C,-0.201
3,CCC1=C2CN(Cc3ccccc3Br)[C@@H]([C@@H](O)Cc3ccccc3)C2C=CCC1 (stereo partly specified),0.455
4,COCCOC(=O)N1C(=O)[C@@]2(c3cc(C#CCC(C(=O)OC)C(=O)OC)ccc31)[C@H](c1ccccc1OCCO)N1[C@H](c3ccccc3)[C@H](c3ccccc3)OC(=O)[C@H]1[C@@H]2C(=O)N1CCCCCCC1,0.744
5,CO[C@@H]1COC(=O)[C@@H]2CCCN2C(=O)CC=C[C@@H](C)[C@H](OC)COC(=O)[C@@H]2CCCN2C(=O)CC=C[C@H]1C,-1.15
6,C=C(COC)/C(=C/C[C@H](OC(C)=O)c1ccc(OCCO)cc1)c1cnc2ccccc2c1,0.333
7,CC(=O)Nc1ccc([C@H]2[C@H](C)CC[C@H]3C(=O)N4[C@@H](CC[C@@H](C)[C@@H]4c4ccc(NC(C)=O)cc4)C(=O)N32)cc1,0.798
8,CN(C)CCCC[C@@H]1NC(=O)[C@@H]2C[C@H](C(=O)O)[C@H](c3ccc(O)cc3)N2C1=O,0.166
9,C[C@@H]1CC[C@H]2C(=O)N3[C@@H](CC[C@@H](C)[C@@H]3c3cccc(N4CCOCC4)c3)C(=O)N2[C@H]1c1cccc(Br)c1,0.783
10,CCCN1C(=O)[C@@]2(CCS(=O)(=O)c3ccccc3)N=C(c3ccc(OCCCO)cc3)O[C@H]2c2ccccc21,0.762
11,O=C(O)[C@@H]1Cc2c([nH]c3ccccc23)[C@@H](c2ccccc2)N1,0.651
12,C[C@@H]1CC[C@H]2C(=O)N3CCC[C@H]3C(=O)N2[C@H]1c1ccc(Br)cc1,0.0658
13,CCC#CCN(Cc1ccccc1Br)[C@H](/C=C/c1ccccc1)[C@@H](O)Cc1ccccc1,-0.58
14,[N-]=[N+]=NCc1ccccc1C[C@]1(C(N)=O)N=C(c2ccc(OCCCO)cc2)O[C@H]1c1ccccc1CN=[N+]=[N-],0.98
15,C=CCC(OC(C)=O)[C@@H]1[C@@H](N(Cc2ccc(-c3ccccc3)cc2)C(=O)c2ccc(-c3ccccc3)cc2)c2cc(OCCCO)ccc2N1C(=O)Cc1ccc(OC)cc1 (stereo partly specified),0.466
16,O=C1C[C@@](C(=O)NC2CC2)(c2ccc([N+](=O)[O-])cc2)[C@@H](c2ccc(CO)cc2I)N1CC12CC3CC(CC(C3)C1)C2,0.751
17,Cc1ccc(N2C(=O)c3ccccc3[C@@H](C(=O)NCC(F)(F)F)[C@@H]2c2ccc(CO)cc2)nc1,-1.4
18,C=CC[C@]1(C(=O)O)N=C(c2ccc(OCCCO)cc2)O[C@H]1c1ccccc1,0.243

# Source: PubChem BioAssay
